A selection: hits, their analogues and other compounds. The true share with any hit is near 2.2%.
Statin myotox sup: suppressors of simvastatin-induced myotoxicity in C2C12 myotubes; ATP luminescence, 48 h; scaled: DMSO 0, geranylgeraniol control 100; rescue of ATP level, % at 7.49 µM; 330,000 tested, 0.78% active;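 active = mean ATP rescue above about 67%, or every replicate alone reaching that limit, limit read from the data, passing the limit was not always enough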;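 note: myotubes were challenged with 10 µM simvastatin during compound exposure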
DENV2 CPE: protects cells from dengue virus 2 cytopathic effect; DENV2-infected cells, cytopathic effect rescue, plate reader; CPE inhibition, % at 9.99 µM; 350,000 tested, 1.7% active; in the data active = CPE inhibition above about 20%, passing the limit was not always enough; tested in BHK-21 cells;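 note: 0% = median of neutral control wells and 100% = median of positive control wells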
PvdQ inh: P. aeruginosa PvdQ acylase inhibition; purified PvdQ acylase, fluorescence plate reader; inhibition, % at 10 µM; 340,000 tested, 0.063% active; in the data active = inhibition above about 30%, passing the limit was not always enough;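 note: 0% = vehicle neutral wells and 100% = reference inhibitor wells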
miR122 inh: blocks miR-122 activity in Huh7 sensor cells; activation (reporter increase), % at 12.5 µM; Huh7 miR-122 Renilla luciferase sensor, 48 h; neutral wells = 0, positive control = 100; 340,000 tested, 0.3% active;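 active = mean replicate activation score at least 90 and every replicate individually at or above 90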;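 note: higher luciferase means less miR-122 activity so hits act as miR-122 inhibitors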
PGC1a acetyl inh: modulators of PGC1a acetylation; U2OS PGC1a acetylation, AlphaScreen anti-acetyl-lysine; with virally co-expressed GCN5 acetyltransferase; inhibition, % at 15.6 µM; 350,000 tested, 0.17% active; AID 651687;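 active = every replicate shows inhibition of at least 40%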;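 note: 0% = neutral control wells and 100% = positive control wells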
Numbers without * were called inactive; ? = inconclusive; · = not tested or not shown; [ ] = remark or other dose.

SMILES	Statin myotox sup	DENV2 CPE	PvdQ inh	miR122 inh	PGC1a acetyl inh
O=C(N[C@H]1CC[C@H](CCNC(=O)c2cnccn2)O[C@@H]1CO)c1ccc2c(c1)OCO2	-6	3	·	-5[16.7 µM]	10
CC(OC(=O)Cc1coc2ccc3ccccc3c12)C(=O)Nc1ncc(Cl)cc1Cl (centres undefined)	·	·	-10	·	·
CC(C)OCC(O)CN (centres undefined)	97*	·	0	-2	-2
C[C@@H]1CN([C@@H](C)CO)C(=O)c2cccc(NC(=O)c3ccncc3)c2O[C@@H]1CN(C)CC1CCCCC1	-7	?	·	-1[16.7 µM]	·
COCCn1c(C)cc(C(=O)COC(=O)c2cncc(Br)c2)c1C	98*	-2	2	-5	15
O=[N+]([O-])c1ccc(N2CCCCC2)nc1	-13	0	39*	-16	6
C[C@@H]1CN([C@@H](C)CO)C(=O)c2cc(C3=CCCC3)cnc2O[C@@H]1CN(C)C(=O)Nc1ccc(C(F)(F)F)cc1	2	-1	·	-1[16.7 µM]	8
CN1CCN(C(=O)C[C@@H]2C[C@@H]3c4cc(NC(=O)NC5CCCCC5)ccc4O[C@@H]3[C@@H](CO)O2)CC1	2	29*	·	11[16.7 µM]	-2
CO[C@H]1CN(C)C(=O)c2cc(NS(=O)(=O)c3ccccc3F)ccc2OC[C@H](C)NC[C@@H]1C	5	-4	·	11[16.7 µM]	9
C[C@@H]1CCCCO[C@H](CN(C)C(=O)c2ccccc2)[C@@H](C)CN([C@@H](C)CO)C(=O)c2cc(NC(=O)Nc3ccc(F)cc3)ccc2O1	·	14	·	-16[16.7 µM]	-1
Cc1ccc(S(=O)(=O)Nc2cccc3c2O[C@H](CN(C)Cc2ccc(C(=O)Nc4ccccc4N)cc2)[C@@H](C)CN([C@@H](C)CO)C3=O)cc1	·	4	·	·	1
C[C@H]1CN([C@@H](C)CO)S(=O)(=O)c2ccc(-c3cccnc3)cc2O[C@@H]1CN(C)CC1CCOCC1	-7	?	·	44[16.7 µM]	-7
COc1cc(NC(=O)c2ccccc2)c(OC)cc1Cl	130*	·	-14	2	49
O=C(C[C@H]1C[C@@H]2c3cc(NC(=O)CC4CC4)ccc3O[C@@H]2[C@H](CO)O1)NCc1ccccc1	-4	98*	·	-2[16.7 µM]	-1
CCC(=O)Nc1ccc2c(c1)C(=O)N(C)[C@@H]1CC[C@H](CC(=O)N[C@@H](C)c3ccccc3)O[C@@H]1CO2	-5	139*	·	2[16.7 µM]	-12
CCCNC(=O)N1[C@@H]2c3ccc(-c4ccc(F)cc4)c(=O)n3C[C@@H]2[C@@H](CO)[C@@H]1C(=O)N1CCCCC1	-10	8	·	·	·
Cn1c(SCC(=O)N2CCCC2)nc2c(c1=O)SCC2	8	59*	·	-13	·
COc1ccc(CN(C)C[C@@H]2Oc3c(NC(=O)Nc4ccc(OC)cc4)cccc3C(=O)N([C@H](C)CO)C[C@H]2C)cc1	20	42*	·	11[16.7 µM]	23
COc1ccc(CNCc2cccc(Cl)c2)cc1	·	15	43*	-4	-21
Cc1c(Cl)cccc1NS(=O)(=O)c1ccc2c(c1)C1C=CCC1C(c1ccc(C(=O)O)cc1)N2 (centres undefined)	-9	·	-11	0	107*
COc1ccc(C)cc1S(=O)(=O)NCc1ccccn1	7	-9	·	28	·
Cc1nnc(NC(=O)C2CCCN(S(=O)(=O)Cc3ccccc3)C2)s1 (centres undefined)	120*	·	-7	-6	-2
C[C@@H]1CN([C@@H](C)CO)C(=O)Cc2cc(NS(=O)(=O)c3ccc(Cl)cc3)ccc2O[C@@H]1CN(C)C(=O)NC1CCCCC1	2	-5	·	1[16.7 µM]	1
Cc1cc(C)nc(N(C#N)CC(=O)c2ccccc2)n1	-2	·	-14	3	11
Cc1ccc(-n2c(=O)cc(N3CCN(C(=O)c4ccco4)CC3)[nH]c2=O)cc1	102*	?	-3	5	-5
SMILES	Statin myotox sup	DENV2 CPE	PvdQ inh	miR122 inh	PGC1a acetyl inh
CCC(=O)N1CC(=O)N2[C@H](CO)[C@H](c3ccc(C#CC4CCCCC4)cc3)[C@H]2C1	·	7	·	·	-17
C[C@@H]1CN([C@@H](C)CO)C(=O)c2cccc(NC(=O)Nc3ccc(F)cc3)c2O[C@H]1CN(C)Cc1ccc(C(=O)Nc2ccccc2N)cc1	·	0	·	·	5
Cc1ccc(S(=O)(=O)Oc2ccccc2)cc1	-2	1	-10	1	0
CS(=O)(=O)N1[C@@H](CO)[C@@H](c2ccccc2)C12CN(Cc1cc(F)ccc1F)C2	·	40*	·	·	-6
CN(C)C(=O)C[C@@H]1C=C[C@@H](NC(=O)C2CCC2)[C@H](CO)O1	-7	-5	·	·	-3
CCN(CCCNC(=O)C1CCC(=O)N1C(C)C)c1cccc(C)c1 (centres undefined)	126*	·	-18	8	48
CC(C)(C)c1cc(C(=O)NNc2cccc(Cl)c2)n(Cc2ccccc2)n1	61	-1	-1	126*	5
COc1ccc(S(=O)(=O)Nc2ccc3c(c2)C(=O)N([C@H](C)CO)C[C@H](C)[C@H](CN(C)C(=O)Nc2ccccc2)OCCCC[C@@H](C)O3)cc1	·	-2	·	16[16.7 µM]	5
O=C(CCN1CCCCC1)NCC[C@@H]1CC[C@@H](NC(=O)C2CCC2)[C@@H](CO)O1	0	12	·	21[16.7 µM]	9
CC(C)C(=O)Nc1nnc(S(=O)(=O)N2CCc3ccccc32)s1	1	107*	-2	0	0
C[C@@H]1CN([C@H](C)CO)C(=O)Cc2cc(NC(=O)Cn3cnnn3)ccc2O[C@@H]1CN(C)C(=O)Nc1ccc2c(c1)OCO2	41	0	·	2[16.7 µM]	4
C[C@H]1CN([C@@H](C)CO)C(=O)c2cc(/C=C/c3ccccc3)cnc2O[C@@H]1CN(C)C(=O)Nc1ccc(C(F)(F)F)cc1	-2	?	·	·	9
O=C(O)C1CCCCC1C(=O)Nc1ccccn1 (centres undefined)	105*	·	-13	-3	-10
O=C(O)c1ccc(CNC(=O)C2CCCN2C(=O)OCc2ccccc2)cc1 (centres undefined)	12	25*	-1	-6	·
CC(C)C[C@H]1CNC(=S)N1C[C@H]1CCCN1C[C@H](CC(C)C)N1C[C@H](Cc2ccc(O)cc2)N(CCc2ccccc2)C1=S	7	39*	·	-7	7
O=C(N/N=C/c1ccccc1)C(O)c1ccccc1 (centres undefined)	5	11	9	11	2
CCCN1[C@H](C(=O)NCC(F)(F)F)[C@@H](CO)[C@@H]2Cn3c(ccc(-c4ccccc4)c3=O)[C@@H]21	3	92*	·	3[16.7 µM]	-6
CC(=O)N1[C@H](C(=O)N2CCCCC2)[C@@H](CO)[C@@H]2Cn3c(ccc(-c4ccccc4)c3=O)[C@@H]21	-9	20*	·	·	·
Cc1cccc(NC(=O)Nc2cc(C)on2)c1	-5	·	39*	-10	-16
CCc1nc2c(OCc3ccc(S(C)(=O)=O)cc3)cccn2c1N(C)C(=O)c1ccccc1F	4	0	·	-3	45*

From PubChem
